The text below walks through data of PubChem BioAssay.

Assay [1] in a line: reduced mouse 2C T cell binding to pMHC/ICAM-1 vesicles – MLPCN validation set, flow cytometry, LFA-1/ICAM-1 modulator project, pilot screen (AID 2523;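 active = response below a set limit, under 55% cells CD8-positive and vesicle-bound, and CD8 cells' 90th-percentile brightness under 279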;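 for vesicle binding response: mean PE anti-B7-1 fluorescence of CD8+ cells relative to row control; 100% = QL9-loaded vesicles with DMSO vehicle in the same plate row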). The following applies: 2C mouse CD8+ T cells, at 7 µM, stronger effect = lower value; double positive events: measured here: CD8+/vesicle+ event percentage. (In general: A flow cytometer gives signals particle by particle.)
In assay [2] the target is Integrin beta-1 (Homo sapiens) + Integrin alpha-4 (Homo sapiens) (UniProt P13612+P05556). The assay can be described thus: alpha4beta1 integrin LIBS antibody binding reduction – U937 cells, HUTS-21 mAb, flow cytometry, validation set, VLA-4 allosteric modulator project, pilot screen (AID 2674;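 active = inhibition above 50%, about 3 SD of the validation set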;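 note: antibody binding induced by the VLA-4 ligand LDV present at three times its Kd; 0% = LDV ligand with antibody and no compound and 100% = antibody without LDV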). The following applies: HUTS-21 LIBS mAb binding, at 6.7 µM, stronger effect = higher value, binding induced by LDV ligand.
Integrin beta-1 (Homo sapiens) + Integrin alpha-4 (Homo sapiens), sequence (P05556 whole entry, looked up): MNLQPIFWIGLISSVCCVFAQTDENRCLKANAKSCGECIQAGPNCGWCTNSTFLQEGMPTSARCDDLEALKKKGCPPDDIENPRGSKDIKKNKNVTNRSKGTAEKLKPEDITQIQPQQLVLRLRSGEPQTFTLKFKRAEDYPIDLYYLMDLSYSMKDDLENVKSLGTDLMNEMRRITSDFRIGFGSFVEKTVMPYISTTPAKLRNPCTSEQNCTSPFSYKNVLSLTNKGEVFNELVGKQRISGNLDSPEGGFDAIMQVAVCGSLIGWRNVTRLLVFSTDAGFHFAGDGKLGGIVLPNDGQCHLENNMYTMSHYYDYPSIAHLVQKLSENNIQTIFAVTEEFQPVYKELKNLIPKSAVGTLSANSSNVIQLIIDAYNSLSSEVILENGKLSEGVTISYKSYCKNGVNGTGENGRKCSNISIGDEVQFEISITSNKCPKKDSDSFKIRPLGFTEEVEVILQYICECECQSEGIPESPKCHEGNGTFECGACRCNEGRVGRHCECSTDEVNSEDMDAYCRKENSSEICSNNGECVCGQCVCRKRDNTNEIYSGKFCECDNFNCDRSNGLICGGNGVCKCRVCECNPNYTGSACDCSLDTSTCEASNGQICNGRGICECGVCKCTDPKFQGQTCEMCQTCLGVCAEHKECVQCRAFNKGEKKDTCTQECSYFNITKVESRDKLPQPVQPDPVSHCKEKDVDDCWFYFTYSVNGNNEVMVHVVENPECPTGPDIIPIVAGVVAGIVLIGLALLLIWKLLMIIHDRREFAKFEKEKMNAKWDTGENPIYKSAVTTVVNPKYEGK
Integrin beta-1 (Homo sapiens) + Integrin alpha-4 (Homo sapiens), sequence (P13612 whole entry, looked up): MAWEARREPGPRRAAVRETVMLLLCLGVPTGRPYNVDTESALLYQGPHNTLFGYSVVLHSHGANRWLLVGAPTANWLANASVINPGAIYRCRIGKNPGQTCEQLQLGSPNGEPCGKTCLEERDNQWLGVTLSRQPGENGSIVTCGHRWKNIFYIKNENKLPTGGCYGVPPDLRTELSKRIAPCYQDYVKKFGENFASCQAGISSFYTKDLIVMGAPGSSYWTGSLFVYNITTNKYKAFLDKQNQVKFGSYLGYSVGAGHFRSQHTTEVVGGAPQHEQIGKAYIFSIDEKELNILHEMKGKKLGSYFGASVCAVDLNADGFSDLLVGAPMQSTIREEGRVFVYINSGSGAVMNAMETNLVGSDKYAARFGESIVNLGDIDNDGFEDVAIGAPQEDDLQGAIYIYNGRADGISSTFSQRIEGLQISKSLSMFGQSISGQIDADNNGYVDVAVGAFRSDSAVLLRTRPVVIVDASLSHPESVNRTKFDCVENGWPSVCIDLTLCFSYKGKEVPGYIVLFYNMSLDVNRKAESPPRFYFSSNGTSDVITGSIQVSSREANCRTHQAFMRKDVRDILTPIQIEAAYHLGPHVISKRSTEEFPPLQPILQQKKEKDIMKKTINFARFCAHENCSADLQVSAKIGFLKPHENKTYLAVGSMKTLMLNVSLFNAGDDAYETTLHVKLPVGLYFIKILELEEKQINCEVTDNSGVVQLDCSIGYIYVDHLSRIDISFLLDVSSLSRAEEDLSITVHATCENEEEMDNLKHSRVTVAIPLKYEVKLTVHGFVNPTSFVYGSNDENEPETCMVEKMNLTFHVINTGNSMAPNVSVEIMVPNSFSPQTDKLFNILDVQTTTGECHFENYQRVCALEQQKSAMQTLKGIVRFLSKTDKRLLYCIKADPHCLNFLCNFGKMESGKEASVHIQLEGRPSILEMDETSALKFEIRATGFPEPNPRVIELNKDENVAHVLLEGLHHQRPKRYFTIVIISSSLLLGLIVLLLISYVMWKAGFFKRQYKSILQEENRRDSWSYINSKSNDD

The target in assay [3] is Beta-adrenergic receptor kinase 1 (Homo sapiens) (UniProt P25098). The assay can be described thus: GRK2 binders displacing RNA aptamer, biochemical, validation, human GRK2, bead flow cytometry (AID 488806;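 active = aptamer binding inhibition above 30%, about 3 SD of noise from non-fluorescent compounds; inactive = inhibition at or below 30%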). The following applies: bead-bound GRK2, FAM-aptamer displacement, at 10 µM, stronger effect = higher value.
Beta-adrenergic receptor kinase 1 (Homo sapiens), sequence (P25098 whole entry, looked up): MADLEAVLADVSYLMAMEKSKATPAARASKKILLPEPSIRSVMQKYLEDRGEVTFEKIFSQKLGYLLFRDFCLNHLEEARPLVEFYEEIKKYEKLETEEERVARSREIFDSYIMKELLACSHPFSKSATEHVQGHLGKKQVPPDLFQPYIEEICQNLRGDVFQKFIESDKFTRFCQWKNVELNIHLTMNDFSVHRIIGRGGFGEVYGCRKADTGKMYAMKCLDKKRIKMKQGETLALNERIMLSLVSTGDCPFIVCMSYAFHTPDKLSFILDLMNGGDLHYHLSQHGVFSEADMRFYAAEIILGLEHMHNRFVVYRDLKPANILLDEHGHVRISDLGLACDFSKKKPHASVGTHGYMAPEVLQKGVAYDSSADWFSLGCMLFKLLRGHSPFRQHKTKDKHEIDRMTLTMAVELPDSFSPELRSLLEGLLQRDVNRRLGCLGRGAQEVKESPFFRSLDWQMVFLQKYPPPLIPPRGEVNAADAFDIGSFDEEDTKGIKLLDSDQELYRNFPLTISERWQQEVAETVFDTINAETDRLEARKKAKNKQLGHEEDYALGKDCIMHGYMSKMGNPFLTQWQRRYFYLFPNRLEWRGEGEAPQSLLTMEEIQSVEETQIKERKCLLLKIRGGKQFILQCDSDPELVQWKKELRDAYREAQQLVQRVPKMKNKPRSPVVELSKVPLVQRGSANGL
Assay [4] addresses Beta-2 adrenergic receptor (Homo sapiens) (UniProt P07550). Kind of assay: agonist-induced loss of surface beta2AR – cell-based, FAP fluorogen, flow cytometry, validation set, pilot screen (AID 504459;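 active = percent response above 42, roughly 3 SD of non-fluorescent test compounds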;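 note: agonist-driven loss of surface beta2AR via internalization measured by FAP dye flow cytometry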). Conditions: Am2.2-beta2AR cells, at 10 µM, stronger effect = higher value.
The nature of assay [5]: cytosolic pH regulators acting via V-ATPase – S. cerevisiae, pHLuorin, HTS validation (AID 504600; in the data active = response above about 15%;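 note: plate controls were DMSO for no effect and reference compound for full effect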). Conditions: V-ATPase proton transport, at 10 µM, stronger effect = higher value.
In assay [6] the test system is anti-desmoglein-3 scFv antibody binding to human DSG3. Kind of assay: blockers of pathogenic pemphigus antibody–desmoglein-3 binding – biochemical, validation compound set, bead-based, flow cytometry, pilot screen (AID 588368;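 active = binding below the plate cutoff, the plate median minus 3 SD, with a reading above zero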;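 note: signal is the median channel fluorescence of bead-bound GFP antibody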). The following applies: Protein G beads, DSG3-Fc, scFv-GFP binding, at 10 µM, stronger effect = lower value.
The nature of assay [7]: Nile Red efflux blockade in pump-expressing yeast – validation compound set, multiplex, phenotypic, pilot screen (AID 588506;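 active = efflux inhibition above 0.42, the validation set average plus 4 SD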;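 note: Nile Red retained in cells so higher fluorescence means more efflux inhibition; 0 = negative control wells and 1 = enniatin B 25 µM full block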). The following applies: S. cerevisiae pump-expressing triplex, Nile Red efflux flow cytometry; at 10 µM; stronger effect = higher value; the pumps come from Candida albicans.
Assay [8] has as its target ATP-binding cassette sub-family B member 6 (Homo sapiens) (UniProt Q9NP58). Kind of assay: blockers of ABCB6-driven porphyrin uptake – K562-ABCB6 cells, flow cytometry, validation set, pilot screen (AID 588550;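 active = inhibition above the screen-wide mean plus 3 SD, about 51%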;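 note: 0% = DMSO wells and 100% = benzethonium chloride 70 µM positive control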). Conditions: K562-ABCB6 porphyrin accumulation, 1 h, at 10 µM, stronger effect = higher value.
The nature of assay [9]: AML differentiation inducers, ER-HoxA9 marrow cells – cell-based, GFP/MAC1 double positive, flow cytometry, validation set, primary screen (AID 588685;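 active = differentiation response of at least 50%, scaled between solvent and reference control, from cells with both markers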;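 note: compound exposure lasts four days before antibody staining and flow analysis; 0% = DMSO wells and 100% = 5 µM fulvestrant positive control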). The following applies: stronger effect = higher value, normalized: vehicle 0, fulvestrant 100.
Assay [10] is described as follows: yeast TOR reporter LAP4-GFP level changes – cell-based, second cherry pick, flow cytometry, confirmation (AID 2621).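 Note: ratio of well median GFP fluorescence to plate DMSO mean so 100% = DMSO.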 Conditions: S. cerevisiae LAP4-GFP strain, 3 h, at 10 µM, stronger effect = higher value.
Assay [11] is described as follows: TOR pathway reporter MEP2-GFP, hit retest – S. cerevisiae, flow cytometry GFP, second cherry picks, confirmation (AID 2622;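 active = GFP signal above 150% of the solvent control wells, that is a rise of more than half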;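 note: median channel GFP fluorescence of all gated yeast cells per well; ratio of median GFP to plate DMSO average so 100% = DMSO level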). Conditions: S. cerevisiae MEP2-GFP strain, 3 h, at 10 µM, stronger effect = higher value.
Assay [12] in a line: retest of hits on RPL19A-GFP strain – cell-based, S. cerevisiae, flow cytometry, second cherry pick, confirmation (AID 2623;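 active = under 65% GFP response relative to DMSO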;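 note: median GFP channel fluorescence per well over the all cells gate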). The following applies: 3 h, at 10 µM, stronger effect = lower value, 100% means same as DMSO wells.
The nature of assay [13]: yeast TOR pathway CIT2-GFP reporter modulation – flow cytometry, second cherry pick, single plex, confirmation (AID 2624;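 active = GFP response vs DMSO above about 150%, limit read from the data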;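 note: median green fluorescence per well over all gated yeast cells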). The following applies: S. cerevisiae CIT2-GFP strain, 3 h, at 10 µM, stronger effect = higher value, DMSO control wells read 100%.
A short description of assay [14]: yeast AGP1-GFP fluorescence change, single-dose confirmation – cell-based, flow cytometry, S. cerevisiae, cherry pick set 2 (AID 2643;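 active = over 150 percent of DMSO response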;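 note: median GFP channel fluorescence over all cells without mother daughter split; sample median GFP divided by mean DMSO control so 100% equals DMSO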). Conditions: S. cerevisiae AGP1-GFP strain, 3 h, at 10 µM, stronger effect = higher value.
Assay [15] is described as follows: calorie-restriction mimetic ROS inhibitors, yeast – validation compound set, pilot screen (AID 2706;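 active = superoxide response below 65% of plate, a cut near 3 SD across the whole screen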;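 note: yeast exposed to compound for one week at 30 degrees C before staining; 100% = mean of all compound wells on the same plate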). Conditions: S. cerevisiae aging, superoxide DHE fluorescence; at 10 µM, stronger effect = lower value.
Assay [16] deals with AP-2 complex subunit beta (Homo sapiens) (UniProt P63010). Kind of assay: beta-arrestin/AP2 interaction blockers – biochemical, validation set, GST-AP2 beads, flow cytometry, pilot screen (AID 504541;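 active = inhibition above 54%, about 3 SD of non-fluorescent compounds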;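 note: AP2 carries R879A mutation and is captured from E. coli lysate; bead-bound FITC arrestin peptide fluorescence measuring arrestin peptide binding to AP2; 0% = DMSO wells and 100% = excess unlabeled arrestin peptide control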). Conditions: FITC arrestin peptide, at 10 µM, stronger effect = higher value, AP2 beta2 appendage fragment, R879A mutant.
AP-2 complex subunit beta (Homo sapiens), sequence (P63010 whole entry, looked up, the tested form may be a part, one chain of several): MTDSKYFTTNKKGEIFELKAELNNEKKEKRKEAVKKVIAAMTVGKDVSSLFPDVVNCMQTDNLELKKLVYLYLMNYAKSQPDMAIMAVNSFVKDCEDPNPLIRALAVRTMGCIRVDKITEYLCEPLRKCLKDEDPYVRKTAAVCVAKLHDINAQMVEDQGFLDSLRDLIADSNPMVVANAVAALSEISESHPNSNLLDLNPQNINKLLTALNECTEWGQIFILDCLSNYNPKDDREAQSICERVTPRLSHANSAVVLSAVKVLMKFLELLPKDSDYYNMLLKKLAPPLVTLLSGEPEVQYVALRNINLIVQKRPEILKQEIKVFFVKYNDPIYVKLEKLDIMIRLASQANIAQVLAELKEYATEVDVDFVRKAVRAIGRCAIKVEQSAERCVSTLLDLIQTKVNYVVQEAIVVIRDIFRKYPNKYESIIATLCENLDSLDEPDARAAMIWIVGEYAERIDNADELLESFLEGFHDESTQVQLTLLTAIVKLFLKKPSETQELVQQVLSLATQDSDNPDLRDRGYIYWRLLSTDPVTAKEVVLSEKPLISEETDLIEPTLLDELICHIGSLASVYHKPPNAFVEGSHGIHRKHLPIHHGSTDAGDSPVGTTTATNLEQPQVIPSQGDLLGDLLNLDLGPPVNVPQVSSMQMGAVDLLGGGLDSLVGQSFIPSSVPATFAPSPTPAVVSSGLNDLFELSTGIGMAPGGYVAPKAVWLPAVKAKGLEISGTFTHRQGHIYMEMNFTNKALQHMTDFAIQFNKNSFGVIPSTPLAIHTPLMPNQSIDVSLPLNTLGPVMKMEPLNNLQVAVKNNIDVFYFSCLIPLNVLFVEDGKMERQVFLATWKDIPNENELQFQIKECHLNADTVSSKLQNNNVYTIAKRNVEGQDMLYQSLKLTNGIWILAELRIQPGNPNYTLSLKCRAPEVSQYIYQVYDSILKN
Assay [17] can be described thus: green-channel fluorescence artefact in S. cerevisiae – s288c strain, artefact control for yeast TOR pathway GFP screen, dose response (AID 2757;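 active = fluorescence span over the dose series, or activity score, above about 33, limit read from the data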;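 note: thousands of bead-calibrated equivalent soluble fluorophore molecules from median cell fluorescence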). The following applies: 520 nm autofluorescence, flow cytometry, 3 h, at 33 µM, stronger effect = higher value, zero means same as solvent-only cells.

The list shows a part of the results. Active and inactive are the calls of the source.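 Rule for the calls, unless noted: active = GFP signal as percent of the solvent control above about 150%, meaning raised reporter expression (limit read from the data); inconclusive = fewer than 70 cells counted in the well; inactive = the rest.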

Beta-2 adrenergic receptor (Homo sapiens), sequence (P07550 whole entry, looked up): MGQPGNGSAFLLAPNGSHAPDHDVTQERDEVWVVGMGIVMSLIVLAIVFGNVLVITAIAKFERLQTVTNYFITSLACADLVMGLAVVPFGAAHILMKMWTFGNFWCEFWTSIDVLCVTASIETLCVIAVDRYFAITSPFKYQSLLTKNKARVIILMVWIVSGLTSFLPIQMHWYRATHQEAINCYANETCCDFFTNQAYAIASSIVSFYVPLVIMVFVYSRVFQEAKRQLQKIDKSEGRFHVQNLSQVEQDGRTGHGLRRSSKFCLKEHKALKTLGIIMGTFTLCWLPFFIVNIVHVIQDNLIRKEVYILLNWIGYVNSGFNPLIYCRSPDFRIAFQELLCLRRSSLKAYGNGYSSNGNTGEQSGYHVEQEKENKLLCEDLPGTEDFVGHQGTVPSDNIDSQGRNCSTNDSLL
ATP-binding cassette sub-family B member 6 (Homo sapiens), sequence (Q9NP58 whole entry, looked up): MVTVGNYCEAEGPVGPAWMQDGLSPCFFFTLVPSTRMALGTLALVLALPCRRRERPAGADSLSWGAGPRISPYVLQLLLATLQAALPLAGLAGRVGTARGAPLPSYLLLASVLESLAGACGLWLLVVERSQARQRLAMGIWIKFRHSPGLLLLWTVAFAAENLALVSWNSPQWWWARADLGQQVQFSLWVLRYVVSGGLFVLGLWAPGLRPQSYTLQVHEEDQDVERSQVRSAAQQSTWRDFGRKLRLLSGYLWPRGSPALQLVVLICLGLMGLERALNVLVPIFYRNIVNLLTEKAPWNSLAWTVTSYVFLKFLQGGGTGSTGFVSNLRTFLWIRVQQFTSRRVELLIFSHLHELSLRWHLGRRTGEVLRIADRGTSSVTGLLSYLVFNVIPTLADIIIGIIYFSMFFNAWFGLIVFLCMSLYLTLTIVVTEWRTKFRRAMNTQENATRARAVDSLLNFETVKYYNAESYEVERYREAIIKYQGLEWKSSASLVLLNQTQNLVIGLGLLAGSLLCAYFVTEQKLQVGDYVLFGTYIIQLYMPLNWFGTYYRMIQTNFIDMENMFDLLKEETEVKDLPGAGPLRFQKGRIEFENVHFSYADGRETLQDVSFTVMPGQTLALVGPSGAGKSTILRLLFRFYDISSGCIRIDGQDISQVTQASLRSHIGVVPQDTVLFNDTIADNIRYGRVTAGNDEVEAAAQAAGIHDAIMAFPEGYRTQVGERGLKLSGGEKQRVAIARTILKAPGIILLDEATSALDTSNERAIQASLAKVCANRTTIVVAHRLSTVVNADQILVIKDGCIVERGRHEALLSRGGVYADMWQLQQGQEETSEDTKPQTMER

`CCn1c(=N)c(C(=O)NC)cc2c(=O)n3cccc(C)c3nc21`: the double positive events in assay [1] was 55.2%. Further, the vesicle binding response in assay [1] is 26.6% (inactive). Besides, the inhibition – broadly, the relative decrease from the control value, in per cent – in assay [2] is -8.75% (inactive); in [8], 5% (inactive). In addition, the aptamer binding inhibition in assay [3] is 2% (inactive). Further, the figures for the response in assay [4] and in [5] were -15.1% (inactive) and -34.5% (inactive), respectively. Besides, the binding (% of control) in assay [6] was 108% (inactive). Also, the efflux inhibition (fraction of control) in assay [7] was 1.08 (active). The differentiation response in assay [9] was 24.7% (inactive).
As for `C#CCOCCOCCOCCNc1nc(N2CCN(C(=O)CCCCCCCCCCNC(=O)[C@H](CCCCN)n3cc(C)nn3)CC2)nc(N2CCN(C(=O)CCCCCCCCCCNC(=O)[C@H](CO)n3cc(CCCSC)nn3)CC2)n1`, the GFP response vs DMSO is 109% (inactive) in assay [10], 119% (inactive) in assay [11], 97.6% (inactive) in assay [12] and 110% (inactive) in assay [13]. In [14], the percent response vs DMSO was 104% (inactive).
Molecule `COc1ccc2cc(-c3nc4ccccc4n3C)c(=O)oc2c1` returned a double positive events in assay [1] of 65.4%. Further, in assay [1], the vesicle binding response is 147% (inactive). Also, the inhibition was -9.79% (inactive) in assay [2] and 7% (inactive) in assay [8]. For the same molecule, the aptamer binding inhibition in assay [3] was 1% (inactive). In addition, the response is -16.5% (inactive) in assay [4] and -29.1% (inactive) in assay [5]. In addition, in [6], the binding (% of control) is 95.5% (inactive). In addition, in assay [7], the efflux inhibition (fraction of control) is -0.2 (inactive). The differentiation response in assay [9] was 17.8% (inactive).
`CCCCNc1c(-c2cccc(Sc3ccc(OC)cc3)c2)nc2ccccn12`: the GFP response vs DMSO in assay [10] is 138% (inactive); in [11], 129% (inactive); in [12], 92.7% (inactive); in [13] it was 120% (inactive). Further, the percent response vs DMSO in assay [14] was 90.6% (inactive).
`COc1ccc(S(=O)(=O)N2CCN(C(=O)COc3ccc4c(C)cc(=O)oc4c3)CC2)cc1`: the double positive events in assay [1] is 90%. Moreover, the inhibition is 3.67% (inactive) in [2], -2.78% (inactive) in assay [16] and -3% (inactive) in [8]. Further, the superoxide response (% of plate) in [15] is 96.9% (inactive). Further, the aptamer binding inhibition in assay [3] is -1% (inactive). Also, the response is 11.5% (inactive) in [4] and 0.22% (inactive) in assay [5]. Moreover, the binding (% of control) in [6] was 103% (inactive). Further, in assay [7], the efflux inhibition (fraction of control) is 0.3 (inactive). The differentiation response in assay [9] is 4% (inactive).
For `CCn1c(SCCC(C)C)nnc1-c1c[nH]c2ccccc12`, the GFP response vs DMSO was 95.2% (inactive) in assay [10], 96.1% (inactive) in assay [11], 96.3% (inactive) in [12] and 100% (inactive) in assay [13]. For the same molecule, the percent response vs DMSO in assay [14] was 96.7% (inactive).
With `COc1ccc(C2(C)ON(c3ccccc3C(F)(F)F)C2=O)cc1` (centres undefined), the GFP response vs DMSO is 113% (inactive) in assay [10], 103% (inactive) in [11], 100% (inactive) in [12] and 100% (inactive) in assay [13]. Besides, the percent response vs DMSO in assay [14] is 101% (inactive). Also, the fluorescence change (kMESF span) in assay [17] is 0.5 (inactive).
Take `CC(C)NC[C@@H](O)c1ccc(O)c(O)c1`: in assay [1], the double positive events was 58%. The vesicle binding response in assay [1] is 125% (inactive). In addition, the inhibition is -27.9% (inactive) in [2], 0.64% (inactive) in [16] and 2% (inactive) in assay [8]. Besides, the superoxide response (% of plate) in assay [15] is 97.4% (inactive). In assay [5], the response was 11.9% (inactive). The binding (% of control) in assay [6] is 97.3% (inactive). Also, the efflux inhibition (fraction of control) in [7] was 0 (inactive). The differentiation response in [9] was -7.5% (inactive).
For the molecule `COc1cccc(/C=N/Nc2ncc(C(F)(F)F)cc2Cl)c1O`, the GFP response vs DMSO in [10] was 200% (active); in assay [11] it was 143% (inactive); in assay [12], 102% (inactive); in assay [13] it was 132% (inactive). Moreover, the percent response vs DMSO in [14] was 86.2% (inactive). In [17], the fluorescence change (kMESF span) was 1.52 (inactive).
Take `COC(=O)c1cc(-c2ccc(OC)c(OC)c2)on1`: the double positive events in assay [1] turned out to be 64.8%. In assay [1], the vesicle binding response was 155% (inactive). Moreover, the values for the inhibition in assay [2], in assay [16] and in assay [8] were -0.45% (inactive), 35.3% (inactive) and 0% (inactive), respectively. Besides, the aptamer binding inhibition in assay [3] is -1% (inactive). Besides, the response in assay [4] was 17.4% (inactive); in assay [5] it was -27.6% (inactive). In addition, in assay [6], the binding (% of control) was 107% (inactive). In addition, the efflux inhibition (fraction of control) in [7] is 0.61 (active). Moreover, in [9], the differentiation response is 31.5% (inactive).
Turning to `COc1ccc(C)cc1NC(=O)CSc1nc(SC)ns1`, the GFP response vs DMSO was 97.2% (inactive) in [10], 97.8% (inactive) in [11], 100% (inactive) in [12] and 102% (inactive) in assay [13]. In assay [14], the percent response vs DMSO was 100% (inactive).
